54 compounds from ChEMBL document CHEMBL3988442, “University of Dundee, Small-Polar-MMV Screening Library” (2021) can be followed below.

SMILES strings stand for the structures. Hit rate of the full screen: of about 67,000 compounds, about 300 (0.45%) showed an effect of 50% or more. The list comes from a sample in which strong results are over-represented; it also holds similar structures and randomly drawn compounds.

The target in this experiment is Polyketide synthase Pks13 (Mycobacterium tuberculosis (strain ATCC 25618 / H37Rv)) (UniProt I6X8D2). The experiment is described as follows: Mycobacterium tuberculosis Polyketide synthase 13 Thioesterase (PKS13). Type of experiment: functional. The note with it: 30 µM. Details: scale not given: in the data most compounds retested in dose-response had high values.
Polyketide synthase Pks13 (Mycobacterium tuberculosis (strain ATCC 25618 / H37Rv)), sequence (I6X8D2 whole entry): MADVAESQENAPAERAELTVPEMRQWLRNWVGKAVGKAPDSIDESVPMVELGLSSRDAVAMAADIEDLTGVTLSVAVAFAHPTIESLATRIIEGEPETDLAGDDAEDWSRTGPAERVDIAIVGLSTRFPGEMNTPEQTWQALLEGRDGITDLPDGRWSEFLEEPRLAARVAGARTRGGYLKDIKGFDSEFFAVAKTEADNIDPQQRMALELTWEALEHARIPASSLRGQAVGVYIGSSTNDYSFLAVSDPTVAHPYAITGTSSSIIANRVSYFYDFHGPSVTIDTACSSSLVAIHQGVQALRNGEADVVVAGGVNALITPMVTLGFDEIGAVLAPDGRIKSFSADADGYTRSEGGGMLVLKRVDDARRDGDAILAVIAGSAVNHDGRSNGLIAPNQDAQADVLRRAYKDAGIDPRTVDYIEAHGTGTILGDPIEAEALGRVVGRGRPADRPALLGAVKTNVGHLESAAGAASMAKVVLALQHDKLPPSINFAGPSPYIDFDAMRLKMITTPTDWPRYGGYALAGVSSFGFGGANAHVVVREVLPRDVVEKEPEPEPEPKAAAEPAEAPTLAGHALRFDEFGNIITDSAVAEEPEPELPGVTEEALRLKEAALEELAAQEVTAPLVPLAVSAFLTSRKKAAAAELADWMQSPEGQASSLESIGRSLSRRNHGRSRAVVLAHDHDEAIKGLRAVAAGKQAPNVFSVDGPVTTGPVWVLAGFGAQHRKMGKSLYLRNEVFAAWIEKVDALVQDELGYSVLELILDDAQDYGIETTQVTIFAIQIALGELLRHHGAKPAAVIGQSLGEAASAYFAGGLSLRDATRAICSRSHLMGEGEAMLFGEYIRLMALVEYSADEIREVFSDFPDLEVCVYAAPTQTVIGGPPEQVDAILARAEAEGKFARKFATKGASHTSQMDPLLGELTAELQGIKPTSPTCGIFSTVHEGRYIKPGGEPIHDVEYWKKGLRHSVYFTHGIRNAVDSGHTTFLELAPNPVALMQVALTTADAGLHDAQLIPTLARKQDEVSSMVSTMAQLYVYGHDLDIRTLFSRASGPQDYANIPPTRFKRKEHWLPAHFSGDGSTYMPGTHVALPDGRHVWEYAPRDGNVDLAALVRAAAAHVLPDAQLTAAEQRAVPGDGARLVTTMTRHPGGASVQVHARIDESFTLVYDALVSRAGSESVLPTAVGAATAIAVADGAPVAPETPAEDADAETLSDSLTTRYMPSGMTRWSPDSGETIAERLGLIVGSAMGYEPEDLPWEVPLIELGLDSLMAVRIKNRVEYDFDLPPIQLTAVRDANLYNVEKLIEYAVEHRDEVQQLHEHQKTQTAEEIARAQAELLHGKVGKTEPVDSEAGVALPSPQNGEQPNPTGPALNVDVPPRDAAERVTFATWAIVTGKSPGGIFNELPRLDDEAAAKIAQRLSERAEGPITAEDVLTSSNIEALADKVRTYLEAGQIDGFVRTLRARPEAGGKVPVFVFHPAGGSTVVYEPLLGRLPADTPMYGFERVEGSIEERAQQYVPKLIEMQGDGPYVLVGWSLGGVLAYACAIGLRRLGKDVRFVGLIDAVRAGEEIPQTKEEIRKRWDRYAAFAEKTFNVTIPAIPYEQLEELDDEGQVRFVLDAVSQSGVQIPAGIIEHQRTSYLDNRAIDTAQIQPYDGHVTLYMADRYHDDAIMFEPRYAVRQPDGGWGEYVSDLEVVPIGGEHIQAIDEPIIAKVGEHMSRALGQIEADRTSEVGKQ
On to `Cc1ccn2c(=O)cc(CSCC(=O)Nc3nnc(C(C)C)s3)nc2c1`, for which the Percent Effect worked out at -42%. For `CN(C)C[C@H]1C[C@@H](CO)CN(C(=O)c2cc(=O)[nH]c3cc(F)ccc23)C1`, the Percent Effect was -20%.

In the case of `CNC(=O)c1cc2c(nc1NCC1CC1)CCN(c1ncccn1)CC2`, the Percent Effect is 9.04%. For `CNC(=O)N1CCc2cc(C(=O)N(C)C)c(NCC3CC3)nc2CC1` the value was 4.02%; for `CN(C)C(=O)[C@H]1C[C@@H]2CCN(C3CCOCC3)C[C@H]2O1`, -11.1%. On to `O=C(NC1CCCC1)[C@@H]1CN(Cc2nccs2)C[C@H]2OCC[C@H]21`, for which the Percent Effect was found to be -23.6%. For `Cc1nc(CNC(=O)N2CCN(c3ccc(Cl)cn3)CC2)sc1C` the value was 50.8%; for `COC(=O)c1sc2cccc(F)c2c1CNC(=O)C1CC1`, 1.9%; for `O=S(=O)(c1ccccc1)N1C[C@@H]2COC[C@]2(CN2CCOCC2)C1`, 27.2%. Take `CCC[C@H]1CN(S(C)(=O)=O)C[C@@H]1NC(=O)Cc1ccc(OC)cc1`: the Percent Effect was -10.8%. Regarding `Cc1cnc(N2CCN3C[C@H](OCc4ccccn4)C[C@H]3C2)nc1`, the Percent Effect is -24.2%. Take `Cc1ccc(C(=O)N2CCO[C@H]3[C@H](OCC4CCOCC4)CC[C@@H]32)o1`: the Percent Effect is -6.47%. Consider `CCc1nnc(Nc2cccc(C3CCN(C(C)=O)CC3)n2)s1`, for which the Percent Effect was 86.9%. As for `CN(C)c1cnn(Cc2nc3ccccc3n2C)c(=O)c1`, the Percent Effect is -19.4%.

`COCCN1CCc2cc(C(=O)N(C)C)c(NC(C)C)nc2CC1`: the Percent Effect was -2.98%. As for `Cn1cncc1-c1nnc([C@H]2CCN(CC(C)(C)C)C2)o1`, the Percent Effect was determined as 25.7%. With `Cc1cc(CNC(=O)c2cnoc2C)c(C)o1`, the Percent Effect was 10.7%. Turning to `Cn1cnc(-c2nc(C(=O)NCCN3CCOCC3)c3ccccn23)c1`, the Percent Effect came out at 141%. Consider `CN1C(=O)C[C@@H]2[C@@H]1CCN2S(=O)(=O)Cc1ccccc1`, for which the Percent Effect is -11.3%. The same measure for `c1ccc(-c2cc(CN3C[C@@H]4CC[C@H](C3)N(CC3CCC3)C4)on2)cc1`: -48.3%; for `COc1ccc(C(=O)NC2CCN(c3ncccn3)CC2)cc1F`: -18.2%. For `CN(C)C(=O)COC[C@@H]1CC[C@H]2[C@H](CCN2c2ncccn2)O1`, the Percent Effect was -0.596%.

For `CCS(=O)(=O)NCC1CCN(c2cnccn2)CC1`, the Percent Effect was -18.7%. Regarding `CC(C)CNC(=O)c1cc(C2CC2)nc2c1c(C1CCCN1)nn2C` (centres undefined), the Percent Effect is -19.7%. For `Cc1oc(C(C)C)cc1C(=O)N1C[C@H]2CC[C@@H]1CN(C(=O)N(C)C)C2` the value was -5.27%; for `CCS(=O)(=O)N1C[C@@H]2CN(Cc3ccco3)CCO[C@@H]2C1`, -0.26%; for `O[C@@H]1C[C@@](CNCC2CC2)(COc2cccnc2)C[C@@H]1O`, -28.2%. With `CN(CCc1cccs1)C(=O)Nc1ccc2c(c1)C(=O)N(C)CC2`, the Percent Effect was 31.9%. `Cc1oncc1C(=O)N1C[C@H](OCc2ccccn2)[C@H]2OCCC[C@H]21`: the Percent Effect is -0.48%. On to `COC(=O)CNC(=O)c1nc(-c2ccccc2OC)c2cnccn12`, for which the Percent Effect amounted to 118%. For `O=C(COCc1ccccc1Cl)N1CCN(c2cnccn2)CC1` the value was 25.8%; for `COc1ccc2nc(C3CC3)cc(C(=O)NCC(=O)N(C)C)c2c1`, -13.4%. On to `Cn1cnc2c1C(COCC1CCOCC1)CN(C1CCOCC1)C2` (centres undefined), for which the Percent Effect is -38%.

For `O[C@@]1(c2ccccn2)CC[C@H]2CN(Cc3cccc(Cl)c3Cl)C[C@H]21`, the Percent Effect is -48.7%. Turning to `O=C([C@H]1CC[C@@H]2[C@@H](CCN2c2ncccn2)O1)N1CCCCO1`, the Percent Effect was 4.55%. With `COc1ccccc1N1CCC(CNCc2ccc(C#N)cc2)C1` (centres undefined), the Percent Effect was -12.2%. The same measure for `CCc1cccc2cc(CNCCCN3CCOCC3)c(=O)[nH]c12`: 16.5%; for `CN1CCCC1c1ccnc(C(=O)N(C)C2CCCCC2)c1` (centres undefined): 5.64%. As for `N#Cc1ccc(C(=O)O)nc1/C=C/c1cccc(Br)c1`, the Percent Effect is -10.3%. Take `CCCn1ncc(C(=O)N2CCCC(OCc3ccccn3)C2)c1C` (centres undefined): the Percent Effect is -15.6%. For `Cc1cc(C2CCCCN2C(=O)c2cccn2C)nc2nccn12` (centres undefined) the value was 8.03%; for `c1cc(CN2CC[C@@H]3CN(c4cnccn4)C[C@@H]3C2)ccn1`, -15.9%; for `CCC(C)Nc1ccc(-c2nc(-c3cccc(OC)c3OC)no2)cn1` (centres undefined), 69.5%. For `Cc1ncnc2c1CCN(C(=O)c1cccnc1)CC2` the value was -18.2%; for `CCCSCC(=O)N1C[C@H]2CC[C@@H]1CN(c1ncccn1)C2`, -17%. Turning to `CCN1C(=O)C[C@@H]2[C@@H]1CCN2S(=O)(=O)c1ccc(OC)cc1`, the Percent Effect came to -42.1%. With `CS(=O)(=O)N1CCO[C@@H]2CN(C(=O)C3CCOC3)CC[C@@H]2C1` (some centres undefined), the Percent Effect was -9.9%. As to `Cn1cncc1-c1nnc([C@H]2CCN(Cc3ncc[nH]3)C2)o1`, the Percent Effect was 61%. Take `CN(Cc1ccc(N2CCOCC2)cc1)Cc1noc(C(C)(C)C)n1`: the Percent Effect amounted to 21.8%.

`c1ccc2oc(CCCN3CCCC3Cn3cncn3)nc2c1` (centres undefined): the Percent Effect is -10.8%. Take `CN1CCC(c2cc(C(F)(F)F)n3ccnc3n2)CC1`: the Percent Effect is -20.7%.

Take `CCCn1c(N2CCCC2)nc2c(C)nn(C)c2c1=O`: the Percent Effect worked out at 67%.

`Cc1noc(C)c1CN1C(=O)[C@H]2CC[C@@H]1CN(Cc1cscn1)C2`: the Percent Effect stood at 7.07%. In the case of `CN(Cc1ccc(N2CCCCC2)cc1)Cc1noc(C(C)(C)C)n1`, the Percent Effect was 85.2%.
